Data published in PubChem BioAssay AID1159580 (chemical genetic matrix, 2015).
Among all 5,500 compounds or so, about 2,000 (36%) were called active. About 18% were inconclusive and are not listed. Cut-off read from the data, not from the text of the source: active = normalized growth mostly below about 0.91 (no sharp cut-off); inconclusive = no clear call, values can overlap the other calls; inactive = mostly above about 0.92. The list shows a part of the results.

Assay: chemical genetic growth profiling, strain panel (AID 1159580);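 note: tested at 20 µM; growth read once vehicle control cultures reached saturation at 30 °C; 1 = growth at the plate median or of vehicle wells; lower values mean less growth of the strain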
Details: growth OD

Measured: normalized growth

NCCCN
inactive: S. cerevisiae deletion strains, locus YJR066W, strain TOR1, stronger effect = lower value 0.933 | S. cerevisiae deletion strains, locus YKL009W, strain mrt4, stronger effect = lower value 1.02 | S. cerevisiae deletion strains, locus YKL068W, stronger effect = lower value 0.985 | S. cerevisiae deletion strains, locus YKL085W, strain MDH1 (second series), stronger effect = lower value 0.984 | S. cerevisiae deletion strains, locus YKL085W, strain MDH1, stronger effect = lower value 0.984 | S. cerevisiae deletion strains, locus YKL160W, strain elf1, stronger effect = lower value 1.02 | S. cerevisiae deletion strains, locus YKL190W, strain CNB1, stronger effect = lower value 0.999 | S. cerevisiae deletion strains, locus YKR001C, strain vps1, stronger effect = lower value 1.01 | S. cerevisiae deletion strains, locus YKR026C, strain gcn3, stronger effect = lower value 0.986 | S. cerevisiae deletion strains, locus YKR091W, strain srl3, stronger effect = lower value 0.998 | S. cerevisiae deletion strains, locus YLL001W, strain dnm1, stronger effect = lower value 1 | S. cerevisiae deletion strains, locus YLL026W, stronger effect = lower value 0.988 | S. cerevisiae deletion strains, locus YLL041C, strain sdh2, stronger effect = lower value 0.987 | S. cerevisiae deletion strains, locus YLR027C, strain aat2, stronger effect = lower value 1 | S. cerevisiae deletion strains, locus YLR039C, strain RIC1, stronger effect = lower value 1.09 | S. cerevisiae deletion strains, locus YLR058C, strain SHM2, stronger effect = lower value 1 | S. cerevisiae deletion strains, locus YLR102C, strain apc9, stronger effect = lower value 0.988 | S. cerevisiae deletion strains, locus YLR113W, strain HOG1, stronger effect = lower value 1.05 | S. cerevisiae deletion strains, locus YLR221C, strain rsa3, stronger effect = lower value 0.959 | S. cerevisiae deletion strains, locus YLR258W, strain gsy2, stronger effect = lower value 0.992 | S. cerevisiae deletion strains, locus YLR262C, strain YPT6 (second series), stronger effect = lower value 1.02 | S. cerevisiae deletion strains, locus YLR262C, strain YPT6, stronger effect = lower value 1.14 | S. cerevisiae deletion strains, locus YLR268W, strain sec22, stronger effect = lower value 0.979 | S. cerevisiae deletion strains, locus YLR320W, strain mms22, stronger effect = lower value 0.983 | S. cerevisiae deletion strains, locus YLR330W, strain CHS5, stronger effect = lower value 0.993 | S. cerevisiae deletion strains, locus YLR342W, strain FKS1 (second series), stronger effect = lower value 1.02 | S. cerevisiae deletion strains, locus YLR342W, strain FKS1, stronger effect = lower value 0.994 | S. cerevisiae deletion strains, locus YLR357W, strain rsc2, stronger effect = lower value 0.978 | S. cerevisiae deletion strains, locus YLR370C, strain arc18, stronger effect = lower value 0.967 | S. cerevisiae deletion strains, locus YLR371W, strain rom2, stronger effect = lower value 0.961 | S. cerevisiae deletion strains, locus YLR384C, strain iki3, stronger effect = lower value 0.993 | S. cerevisiae deletion strains, locus YLR418C, strain cdc73, stronger effect = lower value 1.03 | S. cerevisiae deletion strains, locus YML016C, strain PPZ1, stronger effect = lower value 0.994 | S. cerevisiae deletion strains, locus YML032C, strain rad52, stronger effect = lower value 1.02 | S. cerevisiae deletion strains, locus YML120C, strain ndi1, stronger effect = lower value 0.992 | S. cerevisiae deletion strains, locus YML124C, strain tub3, stronger effect = lower value 0.99 | S. cerevisiae deletion strains, locus YMR058W, strain fet3, stronger effect = lower value 0.994 | S. cerevisiae deletion strains, locus YMR078C, strain ctf18, stronger effect = lower value 0.972 | S. cerevisiae deletion strains, locus YMR125W, strain sto1, stronger effect = lower value 0.97 | S. cerevisiae deletion strains, locus YMR129W, stronger effect = lower value 0.991 | S. cerevisiae deletion strains, locus YMR205C, strain PFK2, stronger effect = lower value 1.02 | S. cerevisiae deletion strains, locus YMR223W, strain ubp8, stronger effect = lower value 1.01 | S. cerevisiae deletion strains, locus YMR231W, strain pep5, stronger effect = lower value 0.946 | S. cerevisiae deletion strains, locus YMR307W, strain GAS1, stronger effect = lower value 1.1 | S. cerevisiae deletion strains, locus YNL067W, strain RPL9B, stronger effect = lower value 1.01 | S. cerevisiae deletion strains, locus YNL071W, strain lat1, stronger effect = lower value 0.985 | S. cerevisiae deletion strains, locus YNL183C, strain NPR1, stronger effect = lower value 0.969 | S. cerevisiae deletion strains, locus YNL209W, strain ssb2, stronger effect = lower value 0.993 | S. cerevisiae deletion strains, locus YNL233W, strain BNI4, stronger effect = lower value 1.01 | S. cerevisiae deletion strains, locus YNL248C, strain rpa49, stronger effect = lower value 0.993 | S. cerevisiae deletion strains, locus YNL250W, strain rad50, stronger effect = lower value 0.979 | S. cerevisiae deletion strains, locus YNL271C, strain bni1, stronger effect = lower value 0.99 | S. cerevisiae deletion strains, locus YNL298W, strain CLA4, stronger effect = lower value 1.01 | S. cerevisiae deletion strains, locus YNL307C, strain MCK1, stronger effect = lower value 0.985 | S. cerevisiae deletion strains, locus YNL322C, strain KRE1 (second series), stronger effect = lower value 0.962 | S. cerevisiae deletion strains, locus YNL322C, strain KRE1, stronger effect = lower value 0.996 | S. cerevisiae deletion strains, locus YNR049C, strain mso1, stronger effect = lower value 0.988 | S. cerevisiae deletion strains, locus YNR052C, strain pop2, stronger effect = lower value 0.992 | S. cerevisiae deletion strains, locus YOL006C, strain TOP1, stronger effect = lower value 1.08 | S. cerevisiae deletion strains, locus YOL012C, strain htz1 0.761 | S. cerevisiae deletion strains, locus YOL147C, strain pex11, stronger effect = lower value 0.997 | S. cerevisiae deletion strains, locus YOR001W, strain rrp6, stronger effect = lower value 0.951 | S. cerevisiae deletion strains, locus YOR061W, strain CKA2, stronger effect = lower value 0.997 | S. cerevisiae deletion strains, locus YOR069W, strain VPS5, stronger effect = lower value 0.993 | S. cerevisiae deletion strains, locus YOR070C, strain gyp1, stronger effect = lower value 0.999 | S. cerevisiae deletion strains, locus YOR080W, strain dia2, stronger effect = lower value 0.97 | S. cerevisiae deletion strains, locus YOR083W, strain WHI5, stronger effect = lower value 1.02 | S. cerevisiae deletion strains, locus YOR106W, strain vam3, stronger effect = lower value 0.995 | S. cerevisiae deletion strains, locus YOR136W, strain idh2, stronger effect = lower value 0.974 | S. cerevisiae deletion strains, locus YOR144C, strain elg1, stronger effect = lower value 0.993 | S. cerevisiae deletion strains, locus YOR184W, strain ser1, stronger effect = lower value 1.01 | S. cerevisiae deletion strains, locus YOR231W, strain MKK1, stronger effect = lower value 0.987 | S. cerevisiae deletion strains, locus YOR265W, strain rbl2, stronger effect = lower value 0.99 | S. cerevisiae deletion strains, locus YOR270C, strain vph1, stronger effect = lower value 0.974 | S. cerevisiae deletion strains, locus YOR290C, strain snf2, stronger effect = lower value 0.991 | S. cerevisiae deletion strains, locus YOR316C, strain cot1, stronger effect = lower value 0.987 | S. cerevisiae deletion strains, locus YPL051W, strain arl3, stronger effect = lower value 0.984 | S. cerevisiae deletion strains, locus YPL078C, strain atp4, stronger effect = lower value 1 | S. cerevisiae deletion strains, locus YPL106C, strain sse1, stronger effect = lower value 0.996 | S. cerevisiae deletion strains, locus YPL240C, strain hsp82, stronger effect = lower value 0.986 | S. cerevisiae deletion strains, locus YPL241C, strain CIN2, stronger effect = lower value 1 | S. cerevisiae deletion strains, locus YPL256C, strain CLN2, stronger effect = lower value 0.988 | S. cerevisiae deletion strains, locus YPR119W, strain clb2, stronger effect = lower value 0.986 | S. cerevisiae deletion strains, locus YPR141C, strain kar3, stronger effect = lower value 0.985 | S. cerevisiae deletion strains, locus YPR163C, strain tif3, stronger effect = lower value 0.986 | S. cerevisiae deletion strains, locus YPR167C, strain met16, stronger effect = lower value 0.999 | S. cerevisiae deletion strains, strain wtn01, stronger effect = lower value 0.96 | S. cerevisiae strains, strain wild type, stronger effect = lower value 1
